“And” between values parts separate entries of the source, which are not always exact repeats. Identical values can stand only once. Inconclusive results are not listed. The source made the active and inactive calls. Calls follow the shape of the dose curve; as a rule, active = well fitted activation curve with a large enough effect; inconclusive = small, poorly fitted or top-dose-only effect; inactive = no such curve, though single readings can be large or run the other way.
The compounds below were run against Cellular tumor antigen p53 (Homo sapiens) (UniProt P04637) (assay: Primary qHTS for small molecule compounds that upregulate eGFP-tagged delta133p53alpha (in N-terminal) cells. (AID 2060322; also: nearly all actives have a fitted effect of over 75% in size;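 as to activation: series mostly up to about 56 µM; 0% = DMSO vehicle and 100% = reference activator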)). Conditions: NCI-H358 eGFP-delta133p53alpha fluorescence, 24 h; activation: active compounds read high.
Procedure, shortened: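 NCI-H358 cells pre-induced 24 h with 10 ng/ml doxycycline to express N-terminal eGFP-delta133p53alpha, then dosed 24 h at 37C without doxycycline; fixed, Hoechst-stained, GFP intensity by laser scanning cytometry, normalized to DMSO (0%) and 57.5 uM 5-azacytidine (100%).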
Potency is read from the fitted curve at half-maximal effect.

Cellular tumor antigen p53 (Homo sapiens), sequence (P04637 whole entry, looked up): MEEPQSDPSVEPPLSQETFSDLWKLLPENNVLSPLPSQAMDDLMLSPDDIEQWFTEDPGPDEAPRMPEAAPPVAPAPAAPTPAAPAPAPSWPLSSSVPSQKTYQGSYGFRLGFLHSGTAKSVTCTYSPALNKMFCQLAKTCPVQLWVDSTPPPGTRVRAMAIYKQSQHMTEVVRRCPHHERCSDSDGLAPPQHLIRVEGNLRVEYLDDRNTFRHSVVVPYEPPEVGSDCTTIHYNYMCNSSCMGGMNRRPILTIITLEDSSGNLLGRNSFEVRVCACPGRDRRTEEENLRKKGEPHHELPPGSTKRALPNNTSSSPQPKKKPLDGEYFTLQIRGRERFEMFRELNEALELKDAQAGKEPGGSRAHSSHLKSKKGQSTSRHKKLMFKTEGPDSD

Row | SMILES | activation | Potency
1 | CC(C)(C)NC(=O)[C@H]1CN(Cc2cccnc2)CCN1C[C@@H](O)C[C@@H](Cc1ccccc1)C(=O)N[C@H]1c2ccccc2C[C@H]1O | 18.3% (inactive) | 
2 | COc1ccc(C(Cl)=C(c2ccc(OC)cc2)c2ccc(OC)cc2)cc1 | -1.67% (inactive) | 
3 | CC(C)NCC(O)c1ccc2ccccc2c1 (stereo not given) | -2.82% (inactive) | 
4 | O=C(CO)[C@@H](O)[C@H](O)[C@@H](O)CO | -15.9% (inactive) | 
5 | O=C(O)c1ccccc1C(=O)Nc1ccc(S(=O)(=O)Nc2nccs2)cc1 | 8.47% (inactive) | 
6 | Oc1ccccc1-c1nnco1 | -23.2% (inactive) | 
7 | CCOC(=O)C(=O)CCc1ccccc1 | 10% (inactive) | 
8 | C[C@@H](O)[C@H]1C(=O)N2C(C(=O)O)=C(S[C@@H]3CN[C@H](C(=O)N(C)C)C3)[C@H](C)[C@H]12 | 7.34% (inactive) | 
9 | C[C@H](CCC(=O)O)[C@H]1CC[C@H]2[C@@H]3[C@H](O)C[C@@H]4C[C@H](O)CC[C@]4(C)[C@@H]3CC[C@]12C | -19.5% (inactive) | 
10 | O=C1NC(=O)C(=Cc2ccc(-c3ccc(F)cc3)o2)S1 | -1.63% (inactive) | 
11 | CCn1c(-c2nc3cc(C(=O)N4CCC[C@@H](N)C4)cc(OC)c3n2C)cc2ccccc21 | -14.5% (inactive) | 
12 | CC(=O)N[C@@H](CC(C)C)C(=O)O | 0% (inactive) | 
13 | O=S(=O)(O)c1ccc(O)cc1 | 5.08% (inactive) | 
14 | Cn1cc(C2=C(c3cn(CCCN)c4ccccc34)C(=O)NC2=O)c2ccccc21 |  | 24.3 µM (active)
15 | CC(C)(C)C(=O)OCOC(=O)C1N2C(=O)CC2S(=O)(=O)C1(C)C (stereo not given) | 3.95% (inactive) | 
16 | CN(C)CCOC(c1ccc(Cl)cc1)c1ccccn1 (stereo not given) | 15.3% (inactive) | 
17 | CC(C)(O)[C@H]1CC[C@@](C)([C@H]2[C@@H](O)C[C@@]3(C)[C@@H]4C[C@H](O[C@@H]5O[C@H](CO)[C@@H](O)[C@H](O)[C@@H]5O)[C@H]5C(C)(C)[C@@H](O[C@@H]6OC[C@@H](O)[C@H](O)[C@@H]6O)CC[C@@]56C[C@@]46CC[C@]23C)O1 | 10.3% (inactive) | 
18 | NC(=O)C1(N2CCCCC2)CCN(CCCC(=O)c2ccc(F)cc2)CC1 | 14.2% (inactive) | 
19 | O=C(c1cc(O)c(O)c(O)c1)c1ccc(O)c(O)c1O | 23.2% (inactive) | 
20 | N=C1N=C(N)c2cc3ccccc3cc21 |  | 35.5 µM (active)

Row | SMILES | activation | Potency
21 | CC(C)(C)[C@H](NC(=O)c1ccc(N)c(Cl)c1)C(=O)N1CCC[C@@H]1C(=O)N[C@H](C#N)CC(=O)O | -1.07% (inactive) | 
22 | C[C@H]1[C@H](NC(=O)/C(=N/OC(C)(C)C(=O)O)c2csc(N)n2)C(=O)N1S(=O)(=O)O (stereo in doubt) | 5.08% (inactive) | 
23 | CCOC(N)=O | -2.82% (inactive) | 
24 | CC(Cc1cccc(C(F)(F)F)c1)NCCOC(=O)c1ccccc1 (stereo not given) | 17.6% (inactive) | 
25 | CCOC(=O)C(=O)c1csc(NC=O)n1 | -16.4% (inactive) | 
26 | CC[N+](CC)(CC(=O)Nc1c(C)cccc1C)Cc1ccccc1 | -10.9% (inactive) | 
27 | C[C@H](NCc1ccc(OCc2cccc(F)c2)cc1)C(N)=O |  | 24.3 µM (active)
28 | CN[C@H]1[C@@H](O)[C@@H]2O[C@@H]3O[C@H](C)CC(=O)[C@]3(O)O[C@@H]2[C@@H](NC)[C@H]1O | -7.34% (inactive) | 
29 | NCC[C@H](O)C(=O)N[C@@H]1C[C@H](N)[C@@H](O[C@H]2O[C@H](CN)[C@@H](O)[C@H](O)[C@@H]2O)[C@H](O)[C@@H]1O[C@H]1O[C@H](CO)[C@@H](O)[C@H](N)[C@@H]1O | -2.51% (inactive) | 
30 | O=C(O)Cc1ccc(CCNS(=O)(=O)c2ccc(Cl)cc2)cc1 | -1.67% (inactive) | 
31 | CC1(C)[C@H]2CC[C@]3(C)[C@@H](C(=O)C=C4[C@@H]5C[C@@](C)(C(=O)O)CC[C@]5(C)CC[C@]43C)[C@@]2(C)CC[C@@H]1O | 3.97% (inactive) | 
32 | CC(=O)Nc1c(I)cc(I)c(C(=O)O)c1I | -3.95% (inactive) | 
33 | CCC(=O)Nc1ccc(O)cc1 | -18.6% (inactive) | 
34 | Nc1ccn([C@@H]2O[C@H](CO)[C@H](O)C2(F)F)c(=O)n1 | 10.5% (inactive) | 
35 | CCOC(=O)NNc1ccc(N(CC)CC(C)O)nn1 (stereo not given) | 15.1% (inactive) | 
36 | Cc1cccc(C)c1OCC(=O)N[C@@H](Cc1ccccc1)[C@@H](O)C[C@H](Cc1ccccc1)NC(=O)[C@H](C(C)C)N1CCCNC1=O | -5.4% (inactive) and 28.8% (inactive) | 
37 | CC(C)=CCCC(C)=CCCC(C)=CCSc1ccccc1C(=O)O | 4.74% (inactive) | 
38 | Nc1ncnc(Nc2ccccc2)n1 | -16.7% (inactive) | 
39 | Nc1ccc(C(=O)O)cc1 | -29.9% (inactive) | 
40 | CCC(C(=O)OCCN1CCOC(c2ccccc2)C1C)c1ccccc1 (stereo not given) | -7.53% (inactive) | 

Reference: PubChem BioAssay (NCATS)
